Screening results from PubChem.
JMJD2A Tudor inh = JMJD2A Tudor domain (human) inhibition | Potency, µM (titrated, usually from 114 µM), actives largely listed as inhibitors | 390,000 tested, 4.4% active | O75164 | AlphaScreen JMJD2A-Tudor / H3K4me3 peptide binding; further: nearly all actives have a fitted effect of over 50% in size
HP1b binding inh = inhibitors of HP1-beta chromodomain binding to methylated histone tails; P83916; AlphaScreen HP1-beta / biotin-H3K9me3 peptide binding; Potency, µM (top dose mostly 114 µM), hits mostly inhibitors; 390,000 tested, 0.56% active; AID 540317; further: nearly all actives have a fitted effect of over 70% in size
Target sequence (P83916 whole entry, looked up): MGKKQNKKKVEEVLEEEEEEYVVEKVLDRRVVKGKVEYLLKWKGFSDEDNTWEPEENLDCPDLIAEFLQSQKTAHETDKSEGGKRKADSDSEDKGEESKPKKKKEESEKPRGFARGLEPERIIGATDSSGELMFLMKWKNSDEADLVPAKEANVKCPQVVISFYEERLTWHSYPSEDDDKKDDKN
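HP1-beta protein (50 nM final) preincubated 30 min at room temperature with biotinylated H3(1-18)K9me3 peptide (50 nM) in PBS pH 7.4, 0.01% Tween-20, then compound added for 30 min. AlphaScreen streptavidin donor/nickel chelate acceptor beads (10 ug/mL final), 30 min dark, luminescence read.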
G9a inh = inhibitors of human histone lysine methyltransferase G9a; 350,000 tested, 8.8% active; G9a H3K9 monomethylation, AlphaScreen, 2 h; Potency, µM (titrated, usually from 102 µM), usual class: inhibitors; further: nearly all actives have a fitted effect of over 75% in size
Target sequence (Q96KQ7 913-1193 limits assumed): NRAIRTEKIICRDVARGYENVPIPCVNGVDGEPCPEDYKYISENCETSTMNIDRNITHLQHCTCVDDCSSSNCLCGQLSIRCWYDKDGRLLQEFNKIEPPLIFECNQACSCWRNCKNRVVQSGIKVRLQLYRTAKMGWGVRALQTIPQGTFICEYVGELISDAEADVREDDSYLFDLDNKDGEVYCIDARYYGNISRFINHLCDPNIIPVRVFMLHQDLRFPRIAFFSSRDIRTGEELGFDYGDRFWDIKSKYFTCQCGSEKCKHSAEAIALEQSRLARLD
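AlphaScreen read-out: biotin-H3K9 peptide (500 nM) methylation by 20 nM enzyme with 20 uM SAM, 2 h at room temperature after 15 min compound preincubation; anti-monomethyl H3K9 antibody plus donor/acceptor beads, 10 min dark.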
L3MBTL1 block = L3MBTL1 (human) inhibition. Q9Y468. 230,000 tested, 0.66% active. Potency, µM (series often up to 57.1 µM), hits mostly inhibitors. AlphaScreen L3MBTL1–H3K9me1 peptide binding; further: nearly all actives have a fitted effect of over 60% in size
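L3MBTL1 (50 nM) pre-complexed 30 min with biotinylated H3(1-15)K9me1 peptide (75 nM), then compounds added for 30 min at room temperature; AlphaScreen streptavidin donor/nickel chelate acceptor beads (10 ug/mL final) read after 30 min dark incubation.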
BAZ2B inh = blocks human BAZ2B; AlphaScreen BAZ2B-H3K14Ac peptide displacement; AID 504333; 360,000 tested, 4.4% active; Potency, µM (series often up to 114 µM), actives largely listed as inhibitors; further: nearly all actives have a fitted effect of over 60% in size
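BAZ2B (50 nM) with biotin-H3(5-23)K14Ac peptide (50 nM) in PBS pH 7.4, 0.01% Tween-20, preformed 30 min, then compound 30 min at room temperature; top concentration 110uM. AlphaScreen streptavidin donor/nickel chelate acceptor beads (10 ug/mL final), 20 min dark, signal read.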
Hits are given with their value; - = inactive; ? = inconclusive; . = no result shown; ! = not active in a repeat; [ ] = another dose, or the depositor's remark. Shown are actives, neighbours in structure and some others; about 11% of the full set was active somewhere. The call rests on the fitted dose curve; in most records, active means well fitted inhibition curve with a large enough effect; inconclusive means small, poorly fitted or top-dose-only effect; inactive means no such curve, though single readings can be large or run the other way.

SMILES	JMJD2A Tudor inh	HP1b binding inh	G9a inh	L3MBTL1 block	BAZ2B inh
CCN(C(=O)CN1CCN(C)CC1)c1cccc2ccccc12	1.78µM	?	1.78µM	-	31.6µM
Brc1ccc2[nH]c3nc(SCCN4CCOCC4)nnc3c2c1	79µM!	-	40µM	-	-
COc1ccccc1C(=O)Nc1ccccc1C(=O)OCc1cc(=O)n2ccsc2n1	-	-	-[12.7 µM]	.	-
COc1cc(C=Nc2cccc(C)c2)c(O)c([N+](=O)[O-])c1	?	-	-	-	50.1µM
Cc1cc(C)c(Nc2nn3c(=O)c4cc5c(cc4nc3s2)OCO5)c(C)c1	-	?	2.2µM	.	-
O=C1CN(C(=O)c2ccc(S(=O)(=O)N3CCCCC3)cc2)C(c2ccc(F)cc2)c2cc(Br)ccc2N1 (stereo unspecified)	-	-	?	.	-
Cc1c(NC(=S)/C=C2\N(C)c3ccccc3C2(C)C)c(=O)n(-c2ccccc2)n1C	-	?	32µM	-	?
N#C/C(=N\Nc1cccc(Cl)c1)C(=O)c1ccccc1	?	?	25µM	-	45µM
Oc1ccc(/C=N/n2c(-c3ccccc3)n[nH]c2=S)cc1Br	8.9µM	-	0.89µM	-	-
CCOC(=O)CNC(=O)CSc1nc2nc(C)c(Br)cc2[nH]1	-	-	35µM	-	-
CCn1c(SCCC(=O)O)nnc1-c1cccnc1	-	-	45µM	-	-
COc1cc(OC)c(NC(=O)CSc2cc(=O)n(C)c3ccc(Cl)cc23)cc1Cl	-	-	-	.	-
COc1ccc(S(N)(=O)=O)cc1C(=O)NCC(C)(C)N1CCOCC1	-	-	-	.	-
Cc1ccc(C(=O)N2CCc3cc(CNC(=O)c4ccccc4F)ccc32)cc1	-	-	-	.	-
COc1ccccc1Nc1nc(N)nc(CN2CCCCCC2)n1	-[11.4 µM]	-	?	?	13µM
Cc1ccccc1C(=O)NNC(=O)/C=C\C(=O)O	50.1µM	-	4.47µM	-	-
CC(C)c1nn2c(=O)cc(COC(=O)c3cccc(NC(=O)c4cccs4)c3)nc2s1	-	-	-	.	-
C=CCc1ccc(OCCCOc2ccc(C)cc2OC)c(OC)c1	-[11.4 µM]	-	-	.	-
Cc1ccc(S(=O)(=O)N2CCN(C3CCC(c4ccccc4)CC3)CC2)cc1 (stereo unspecified)	.	.	-	-	-
COc1ccc(N2CCN(C(=O)COC(=O)CCS(=O)(=O)c3ccc(C)cc3)CC2)cc1	-	-	40µM	-	-
COc1cc([N+](=O)[O-])ccc1NC(=O)CN1CCc2cc(OC)c(OC)cc2C1	-	-	28µM	.	-
CCOC(=O)c1c(C)[nH]c(C)c1S(=O)(=O)NCC(=O)Nc1ccc(CC)cc1	-	-	-	.	-
CC1=NN(c2ccccc2)C(=O)C1	-	-	-	-	-
COCC(=O)N/N=C\c1ccc(OC/C=C/c2ccccc2)c(OC)c1	-	-	-	.	-
COc1ccccc1NC(C)C(=O)N/N=C/c1cccs1 (stereo unspecified)	-	-	-	-	?
SMILES	JMJD2A Tudor inh	HP1b binding inh	G9a inh	L3MBTL1 block	BAZ2B inh
O=C(Cc1cccs1)Nc1c(C(=O)Nc2ccc(F)cc2)oc2ccccc12	-	-	-	.	-
CC1CCCCN1CCCNc1ccc(C(CC(N)=O)NC(=O)Cc2cccc3ccccc23)cc1[N+](=O)[O-] (stereo unspecified)	-	-	.	-	-
CN(C)c1ccc(NC(=O)COC(=O)c2ccc3c(c2)OCO3)cc1	?	?	.	-	.
CC1CN(C(=O)N2c3ccccc3Sc3ccccc32)CC(C)O1 (stereo unspecified)	-	-	-	-	89.1µM
COC(=O)c1ccc(OCC(O)CNCC(c2ccc(OC)cc2)N(C)C)c(OC)c1 (stereo unspecified)	1.8µM	-	?	.	50µM
CS(=O)(=O)c1ccccc1-c1nnc(NC(=O)c2cccc(N3C(=O)CCC3=O)c2)o1	2.51µM	-	?	-	79.4µM
CC1Cc2cc(/C(O)=C3/C(=O)C(=O)N(Cc4ccncc4)C3c3ccc(N(C)C)cc3)ccc2O1 (stereo unspecified)	?	-	22.4µM	.	?
CCOc1ccc(C2=C(C(=O)CC)Sc3nncn3N2C(=O)CC)cc1	-	-	-	.	-
COc1ccccc1NC(=O)c1cc2c(=O)oc3ccc(C)cc3c2s1	-	-	0.71µM	.	-
C=CC1=C(C(=O)O)N2C(=O)[C@@H](NC(=O)C(N=O)c3csc(N)n3)[C@H]2SC1 (stereo partly specified)	.	.	-	.	.
